# Measurements: PubChem BioAssay AID1159580 (chemical genetic matrix, 2015)
# The whole screen tested about 5,500 compounds, of which about 2,000 (36%) were called active. Roughly 18% stayed inconclusive and do not appear here. Some of the results follow. A number with no mark means an inactive call. No stated cut-off is given here; in the data, active means normalized growth mostly below about 0.91 (no sharp cut-off); inconclusive means no clear call, values can overlap the other calls; inactive means mostly above about 0.92.
# Test: chemical genetic growth profiling, strain panel (AID 1159580);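 further: tested at 20 µM; growth read once vehicle control cultures reached saturation at 30 °C; 1 = growth at the plate median or of vehicle wells; lower values mean less growth of the strain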
# Details: growth OD
# [1] = S. cerevisiae deletion strains, locus YDL101C, strain DUN1, hits give low values
# [2] = S. cerevisiae deletion strains, locus YHR030C, strain SLT2, hits give low values
structure (smiles),measurement,setting,value
O=C(Nc1cc2ccccc2s1)N1CCN(Cc2c(F)cccc2Cl)CC1,normalized growth,"S. cerevisiae deletion strains, locus YAR019C, strain CDC15, hits give low values",0.994
same,normalized growth,"S. cerevisiae deletion strains, locus YBL105C, strain PKC1, hits give low values",0.974
same,normalized growth,"S. cerevisiae deletion strains, locus YBR135W, strain CKS1, hits give low values",0.986
same,normalized growth,"S. cerevisiae deletion strains, locus YBR136W, strain MEC1, hits give low values",0.973
same,normalized growth,"S. cerevisiae deletion strains, locus YBR160W, strain CDC28, hits give low values",0.972
same,normalized growth,"S. cerevisiae deletion strains, locus YDL017W, strain CDC7, hits give low values",0.983
same,normalized growth,"S. cerevisiae deletion strains, locus YDL028C, strain MPS1, hits give low values",0.988
same,normalized growth,[1],0.982
same,normalized growth,"S. cerevisiae deletion strains, locus YDL108W, strain KIN28, hits give low values",0.989
same,normalized growth,"S. cerevisiae deletion strains, locus YDL132W, strain cdc53, hits give low values",0.983
same,normalized growth,"S. cerevisiae deletion strains, locus YDL214C, strain PRR2, hits give low values",0.938
same,normalized growth,"S. cerevisiae deletion strains, locus YDR052C, strain DBF4, hits give low values",0.986
same,normalized growth,"S. cerevisiae deletion strains, locus YDR054C, strain cdc34, hits give low values",0.968
same,normalized growth,"S. cerevisiae deletion strains, locus YDR226W, strain ADK1, hits give low values",0.979
same,normalized growth,"S. cerevisiae deletion strains, locus YDR477W, strain SNF1, hits give low values",0.943
same,normalized growth,"S. cerevisiae deletion strains, locus YER123W, strain YCK3, hits give low values",0.946
same,normalized growth,"S. cerevisiae deletion strains, locus YER133W, strain GLC7, hits give low values",0.95
same,normalized growth,"S. cerevisiae deletion strains, locus YFL009W, strain cdc4, hits give low values",0.981
same,normalized growth,"S. cerevisiae deletion strains, locus YFL029C, strain CAK1, hits give low values",0.984
same,normalized growth,"S. cerevisiae deletion strains, locus YFR003C, strain YPI1, hits give low values",0.983
same,normalized growth,"S. cerevisiae deletion strains, locus YFR019W, strain FAB1, hits give low values",0.958
same,normalized growth,"S. cerevisiae deletion strains, locus YFR028C, strain CDC14, hits give low values",0.988
same,normalized growth,"S. cerevisiae deletion strains, locus YGR040W, strain KSS1, hits give low values",0.925
same,normalized growth,"S. cerevisiae deletion strains, locus YGR052W, strain FMP48, hits give low values",0.986
same,normalized growth,"S. cerevisiae deletion strains, locus YGR092W, strain DBF2, hits give low values",0.972
same,normalized growth,[2],0.938
same,normalized growth,"S. cerevisiae deletion strains, locus YHR079C, strain IRE1, hits give low values",0.934
same,normalized growth,"S. cerevisiae deletion strains, locus YHR082C, strain KSP1, hits give low values",0.982
same,normalized growth,"S. cerevisiae deletion strains, locus YHR205W, strain SCH9, hits give low values",0.972
same,normalized growth,"S. cerevisiae deletion strains, locus YIL147C, strain SLN1, hits give low values",0.982
same,normalized growth,"S. cerevisiae deletion strains, locus YJL095W, strain BCK1, hits give low values",0.927
same,normalized growth,"S. cerevisiae deletion strains, locus YJL128C, strain PBS2, hits give low values",0.965
same,normalized growth,"S. cerevisiae deletion strains, locus YJL157C, strain FAR1, hits give low values",0.913
same,normalized growth,"S. cerevisiae deletion strains, locus YJR016C, strain ILV3, hits give low values",0.997
same,normalized growth,"S. cerevisiae deletion strains, locus YJR066W, strain TOR1 (second series), hits give low values",0.904
same,normalized growth,"S. cerevisiae deletion strains, locus YJR066W, strain TOR1, hits give low values",0.979
same,normalized growth,"S. cerevisiae deletion strains, locus YKL048C, strain ELM1, hits give low values",0.983
same,normalized growth,"S. cerevisiae deletion strains, locus YKL067W, strain YNK1, hits give low values",0.946
same,normalized growth,"S. cerevisiae deletion strains, locus YKL101W, strain HSL1, hits give low values",0.918
same,normalized growth,"S. cerevisiae deletion strains, locus YKL193C, strain SDS22, hits give low values",0.986
same,normalized growth,"S. cerevisiae deletion strains, locus YKL203C, strain TOR2, hits give low values",0.975
same,normalized growth,"S. cerevisiae deletion strains, locus YLR113W, strain HOG1, hits give low values",0.853 (active)
same,normalized growth,"S. cerevisiae deletion strains, locus YLR133W, strain CKI1, hits give low values",0.928
same,normalized growth,"S. cerevisiae deletion strains, locus YLR403W, strain SFP1, hits give low values",0.906
same,normalized growth,"S. cerevisiae deletion strains, locus YML070W, strain DAK1, hits give low values",0.915
same,normalized growth,"S. cerevisiae deletion strains, locus YMR001C, strain CDC5, hits give low values",0.984
same,normalized growth,"S. cerevisiae deletion strains, locus YMR205C, strain PFK2 (second series), hits give low values",0.95
same,normalized growth,"S. cerevisiae deletion strains, locus YMR277W, strain FCP1, hits give low values",0.983
same,normalized growth,"S. cerevisiae deletion strains, locus YNL006W, strain LST8, hits give low values",0.989
same,normalized growth,"S. cerevisiae deletion strains, locus YNL020C, strain ARK1, hits give low values",0.928
same,normalized growth,"S. cerevisiae deletion strains, locus YNL161W, strain CBK1, hits give low values",0.988
same,normalized growth,"S. cerevisiae deletion strains, locus YNL183C, strain NPR1, hits give low values",0.944
same,normalized growth,"S. cerevisiae deletion strains, locus YNL207W, strain RIO2, hits give low values",0.976
same,normalized growth,"S. cerevisiae deletion strains, locus YNL222W, strain SSU72, hits give low values",0.988
same,normalized growth,"S. cerevisiae deletion strains, locus YNL307C, strain MCK1 (second series), hits give low values",0.961
same,normalized growth,"S. cerevisiae deletion strains, locus YOL078W, strain AVO1, hits give low values",0.982
same,normalized growth,"S. cerevisiae deletion strains, locus YOL136C, strain PFK27, hits give low values",0.911
same,normalized growth,"S. cerevisiae deletion strains, locus YOR061W, strain CKA2, hits give low values",0.952
same,normalized growth,"S. cerevisiae deletion strains, locus YOR119C, strain RIO1, hits give low values",0.993
same,normalized growth,"S. cerevisiae deletion strains, locus YOR231W, strain MKK1, hits give low values",0.877
same,normalized growth,"S. cerevisiae deletion strains, locus YOR329C, strain SCD5, hits give low values",0.972
same,normalized growth,"S. cerevisiae deletion strains, locus YPL031C, strain PHO85, hits give low values",0.942
same,normalized growth,"S. cerevisiae deletion strains, locus YPL153C, strain RAD53, hits give low values",0.917
same,normalized growth,"S. cerevisiae deletion strains, locus YPL204W, strain HRR25, hits give low values",0.915
same,normalized growth,"S. cerevisiae deletion strains, locus YPL209C, strain IPL1, hits give low values",0.976
same,normalized growth,"S. cerevisiae deletion strains, locus YPL256C, strain CLN2, hits give low values",0.888
same,normalized growth,"S. cerevisiae deletion strains, locus YPR025C, strain CCL1, hits give low values",0.986
same,normalized growth,"S. cerevisiae deletion strains, locus YPR106W, strain ISR1, hits give low values",0.962
same,normalized growth,"S. cerevisiae deletion strains, locus YPR111W, strain DBF20, hits give low values",0.962
same,normalized growth,"S. cerevisiae deletion strains, strain NNK1, hits give low values",0.972
same,normalized growth,"S. cerevisiae deletion strains, strain TSCII, hits give low values",0.986
O=C1C(c2ccc(Br)cc2)=C(O)c2ccccc21,normalized growth,"S. cerevisiae deletion strains, locus YAL013W, strain DEP1, hits give low values",0.981
same,normalized growth,"S. cerevisiae deletion strains, locus YBR229C, strain ROT2, hits give low values",0.912 (active)
same,normalized growth,[1],0.953
same,normalized growth,"S. cerevisiae deletion strains, locus YDR150W, strain NUM1, hits give low values",0.958
same,normalized growth,"S. cerevisiae deletion strains, locus YEL061C, strain CIN8, hits give low values",0.99
same,normalized growth,"S. cerevisiae deletion strains, locus YGR078C, strain PAC10, hits give low values",0.915 (active)
same,normalized growth,"S. cerevisiae deletion strains, locus YGR229C, strain SMI1, hits give low values",0.952
same,normalized growth,[2],0.849
same,normalized growth,"S. cerevisiae deletion strains, locus YHR087W, strain rtc3, hits give low values",0.868 (active)
same,normalized growth,"S. cerevisiae deletion strains, locus YJL187C, strain SWE1, hits give low values",0.913 (active)
same,normalized growth,"S. cerevisiae deletion strains, locus YJR043C, strain POL32, hits give low values",0.978
same,normalized growth,"S. cerevisiae deletion strains, locus YJR075W, strain HOC1, hits give low values",0.851 (active)
same,normalized growth,"S. cerevisiae deletion strains, locus YKL190W, strain CNB1, hits give low values",0.983
same,normalized growth,"S. cerevisiae deletion strains, locus YLR039C, strain RIC1, hits give low values",0.974
same,normalized growth,"S. cerevisiae deletion strains, locus YLR058C, strain SHM2 (second series), hits give low values",0.893 (active)
same,normalized growth,"S. cerevisiae deletion strains, locus YLR085C, strain ARP6, hits give low values",0.982
same,normalized growth,"S. cerevisiae deletion strains, locus YLR262C, strain YPT6, hits give low values",0.957
same,normalized growth,"S. cerevisiae deletion strains, locus YML094W, strain GIM5, hits give low values",0.983
same,normalized growth,"S. cerevisiae deletion strains, locus YMR219W, strain ESC1, hits give low values",0.896 (active)
same,normalized growth,"S. cerevisiae deletion strains, locus YMR263W, strain SAP30, hits give low values",1.02
same,normalized growth,"S. cerevisiae deletion strains, locus YNL153C, strain GIM3, hits give low values",0.966
same,normalized growth,"S. cerevisiae deletion strains, locus YNL298W, strain CLA4 (second series), hits give low values",0.994
same,normalized growth,"S. cerevisiae deletion strains, locus YNL322C, strain KRE1, hits give low values",0.938 (active)
same,normalized growth,"S. cerevisiae deletion strains, locus YNR030W, strain Alg12, hits give low values",0.989
same,normalized growth,"S. cerevisiae deletion strains, locus YOL006C, strain TOP1, hits give low values",1.01
same,normalized growth,"S. cerevisiae deletion strains, locus YPL055C, strain LGE1, hits give low values",0.928
same,normalized growth,"S. cerevisiae deletion strains, locus YPL241C, strain CIN2, hits give low values",1.03
same,normalized growth,"S. cerevisiae deletion strains, locus YPR135W, strain CTF4, hits give low values",0.942
same,normalized growth,"S. cerevisiae strains, strain wild type, hits give low values",0.979
